ATXN2 expr inh = Primary qHTS for Inhibitors of ATXN expression | Potency, µM (titrated, usually from 57 µM), usual class: inhibitors | AID 1745845, 2022 | 360,000 compounds, 0.72% hits | HEK-293 ATXN2-luciferase reporter, luminescence, 24 h; note: nearly all actives have a fitted effect of over 55% in size
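ATXN2-luciferase reporter cells (luciferase flanked by upstream and downstream ATXN2 gene portions) were treated 24 h at 37 °C with compounds at up to 57 uM. SteadyGlo luminescence gave expression; GF-AFC fluorescence gave viability.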
ATXN viability = Viability Counterscreen for Primary qHTS for Inhibitors of ATXN expression | S2 cells (HEK-293 line with an ATXN2-luciferase reporter) viability, CellTiter-Fluor protease fluorescence, 24 h | Potency, µM (top dose mostly 56.7 µM), usual class: cytotoxic | 400,000 compounds, 0.49% hits; note: nearly all actives have a fitted effect of over 40% in size
TDP1 cell CPT = qHTS for Inhibitors of human tyrosyl-DNA phosphodiesterase 1 (TDP1): qHTS in cells in presence of CPT. chicken DT40 Tdp1-/-;hTDP1 cells + 20 nM CPT, ATP luminescence, 48 h. 420,000 compounds, 12% hits. Potency, µM (highest dose often 46.2 µM), most hits filed as inhibitors; note: nearly all actives have a fitted effect of over 55% in size
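Chicken DT40 Tdp1-/- cells complemented with human TDP1, 400 cells/well, exposed to compounds plus 20 nM camptothecin for at least 48 h at 37 C; viability read as ATP content by CellTiter-Glo luminescence.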
TGFb inhibitor = qHTS for Inhibitors of TGF-b | HepG2 CAGA-GFP TGF-b/SMAD3 reporter, GFP fluorescence, 18 h; TGF-beta stimulated, 500 pg/mL final | Potency, µM (series often up to 46.1 µM), most hits filed as inhibitors | 410,000 compounds, 1.2% hits | AID 588855, 2011; note: nearly all actives have a fitted effect of over 65% in size
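GFP signal (ex488/em500-530) from TGF-beta-stimulated HEPG2 CAGA-GFP cells, 500 pg/mL final, 18 h at 37 degrees C in DMEM plus 1% FBS, normalized to unstimulated and DMSO-stimulated controls.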
TDP1 cell noCPT = qHTS for Inhibitors of human tyrosyl-DNA phosphodiesterase 1 (TDP1): qHTS in cells in absence of CPT | DT40 Tdp1-/- hTDP1 cells, no CPT, ATP luminescence, 48 h | Potency, µM (top dose mostly 46.2 µM), hits mostly inhibitors | 420,000 compounds, 15% hits; note: nearly all actives have a fitted effect of over 55% in size
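No-CPT arm: Tdp1-/-;hTDP1 DT40 cells (400/well) plus compounds, incubated ≥48 hr at 37 °C. Readout CellTiter-Glo luminescence.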
HepG2 tox = qHTS for Inhibitors of TGF-b: Cytotox Counterscreen; HepG2 CAGA-GFP viability, ATP luminescence, 18 h; Potency, µM (doses to about 46.1 µM), hits mostly cytotoxic; 410,000 compounds, 0.76% hits; AID 588856, 2011
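CellTiter-Glo luminescence gave cytotoxicity after 18 hours at 37 degrees C. The cells were HepG2 CAGA-GFP in 1% FBS DMEM, stimulated with 500 pg/mL TGF-beta after compound addition. %Activity was normalised to no-cell wells (complete cell-killing) and DMSO (no toxicity), and curves were fitted and classified.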
Numbers stand for hits; . = inactive; ? = inconclusive; / = not tested or not shown; [ ] = another dose, or the depositor's remark. Rows were chosen to be rich in hits. Some 17% of all compounds tested hit in one or more screens of this group. Calls come from the whole dose curve; as a rule, active = well fitted curve in the direction sought with a large enough effect; inconclusive = small, poorly fitted or top-dose-only effect, or another doubt; inactive = no such curve, though single readings can be large; an effect the other way counts as inactive or inconclusive.

SMILES	ATXN2 expr inh	ATXN viability	TDP1 cell CPT	TGFb inhibitor	TDP1 cell noCPT	HepG2 tox
CCc1ccccc1NC(=O)C(=O)NCC(c1cccnc1)N1CCc2ccccc21 (centres undefined)	/	/	?	?	20.6µM	.
CC(=O)CSc1nnc(-c2ccc3c(c2)OCO3)o1	.	.	.	.	.	.
CC(C)(C)n1ncc2c(=O)n(Cc3c(Cl)ccc(Cl)c3Cl)cnc21	/	/	/	.	/	.
CCC(C)[C@H](NC(=O)[C@H](Cc1ccccc1)n1c(=O)[nH]c2ccccc2c1=O)C(=O)N1CCC(C(=O)O)CC1 (some centres undefined)	.	.	.	.	.	.
O=C(c1ccco1)N1CCC2(CC1)CCN(C(c1ccccc1)c1ccccc1)CC2	/	/	?	/	20.6µM	/
CN(C)c1ccc(C(=O)c2ccc(O)cc2O)cc1	.	.	?	.	?	.
Cc1ccc2c(C)c(C(=O)N(Cc3ccc(N(C)C)cc3)Cc3ccco3)oc2c1C	/	/	?	/	13µM	.
Cc1cc(C)nc(NCCO)n1	.	.	.	.	.	.
CCc1ccc(NC(=O)c2cnn3ccccc23)cc1	?	.	.	.	.	.
CC1CCC(NC(=O)C2c3ccccc3C(=O)N2Cc2cccs2)CC1 (centres undefined)	.	.	?	.	?	.
O=C(COc1ccccc1[N+](=O)[O-])NCC1(N2CCOCC2)CCCCC1	.	.	?	.	20.6µM	.
CCOC(=O)CSC1=Nc2ccccc2C2=NC(CC(=O)NCc3ccc4c(c3)OCO4)C(=O)N12 (centres undefined)	.	?	.	.	?	.
CN(Cc1ccc(Cl)c(Cl)c1)C(=O)C1CSC2(C)CCC(=O)N12 (centres undefined)	.	?	14.6µM	.	14.6µM	.
O=C(CSCc1ccccc1Br)N/N=C/c1ccc(OCC(=O)N2CCCCC2)cc1	.	.	.	?	2.9µM	.
CC1CC(C)CN(S(=O)(=O)c2ccc3c(c2)CC(C)N3C(=O)C2CCC2)C1 (centres undefined)	.	.	23µM	?	15µM	.
CCN(C[C@H]1N[C@@](C)(C(=O)OC)[C@H]2C(=O)N(C)C(=O)[C@@H]12)S(=O)(=O)c1ccc(F)cc1	.	.	.	.	.	.
Cc1ccc(-c2nnn(C(C)C(=O)N3c4ccccc4CCc4ccccc43)n2)cc1 (centres undefined)	.	.	?	.	29µM	.
CCCCN(CC)CCNC(=O)c1cn(-c2ccc(Cl)cc2)c(=O)c2ccccc12	.	.	.	.	?	.
CCOc1ccc(C(=O)Nc2ccc3nc(N4CCN(CC)CC4)cc(C)c3c2)cc1	.	?	?	.	26µM	.
Oc1ccc(C[C@H]2CNCCN2CCC23CC4CC(CC(C4)C2)C3)cc1	?	?	18µM	?	16µM	.
COc1ccc(-c2cc(CCCC(=O)NCc3ccccn3)no2)cc1	.	.	?	.	16.4µM	.
COc1ccc(N(CC(=O)N2CCN(c3cccc(Cl)c3)CC2)S(=O)(=O)c2c(C)noc2C)cc1	.	?	16.4µM	.	18.4µM	.
COc1ccc(NS(=O)(=O)c2ccc3oc(SC4CCOC4=O)nc3c2)cc1 (centres undefined)	.	.	.	?	.	.
O=c1[nH]c(=S)[nH]c2c1C(c1ccc(F)cc1)OC(C1CCCCC1)C2 (centres undefined)	.	.	?	?	?	.
CCCc1cc(=O)[nH]c(SCC(=O)N2CCN(S(=O)(=O)c3ccc(Cl)cc3)CC2)n1	.	.	.	.	.	.
Cc1ccccc1N1C(=O)C(Oc2ccc(Cl)cc2)C1CNCCCOC(C)C (centres undefined)	.	.	?	?	25.9µM	.
CCOC(=O)[C@]12CCC=C1N(Cc1ccccc1)C(=O)[C@H](CC(=O)NCC13CC4CC(CC(C4)C1)C3)C2	.	.	?	/	?	/
COc1cc(CNc2nnnn2C)cc(OC)c1OC	/	.	.	.	.	.

Screening data from PubChem BioAssay.
